Drawing on PubChem BioAssay AID1210 (NMMLSC, 2008), this text covers inhibition for 38 compounds.

The structures appear in SMILES notation. Activity calls are given as the source filed them.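 How the source made its calls: active means blocks over 70% of labeled estradiol binding at 10 µM, or over a set limit at 100 nM; inactive means the rest.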

For this experiment, the target named is Estrogen receptor beta (Homo sapiens) (UniProt Q92731). As to the kind of experiment: ERbeta ligand binders by competition, primary screen, cell-based, Cos7 ERbeta-GFP, flow cytometry (AID 1210).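 Further: 0% = DMSO vehicle wells and 100% = complete loss of labeled estradiol signal.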 The conditions noted are these: fluorescent estrogen binding, at 10 µM, active compounds read high. In general terms: A flow cytometer gives signals particle by particle.
Sequence of Estrogen receptor beta (Homo sapiens) (Q92731 whole entry, looked up): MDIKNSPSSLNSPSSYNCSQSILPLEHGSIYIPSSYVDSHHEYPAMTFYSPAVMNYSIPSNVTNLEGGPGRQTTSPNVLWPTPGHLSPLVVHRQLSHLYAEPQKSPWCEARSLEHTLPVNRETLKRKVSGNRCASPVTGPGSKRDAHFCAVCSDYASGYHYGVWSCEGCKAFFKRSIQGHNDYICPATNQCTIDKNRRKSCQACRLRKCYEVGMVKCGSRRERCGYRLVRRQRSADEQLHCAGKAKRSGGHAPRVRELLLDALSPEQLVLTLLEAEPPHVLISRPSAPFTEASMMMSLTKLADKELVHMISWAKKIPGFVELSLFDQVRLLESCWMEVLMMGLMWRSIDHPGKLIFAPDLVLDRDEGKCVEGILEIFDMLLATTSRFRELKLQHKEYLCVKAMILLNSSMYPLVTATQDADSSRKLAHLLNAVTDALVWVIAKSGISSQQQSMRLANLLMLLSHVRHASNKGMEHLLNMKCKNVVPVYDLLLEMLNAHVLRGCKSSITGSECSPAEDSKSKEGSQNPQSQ
A word on the inhibition: it is how much of the control response was suppressed. `CCCc1cc(=O)oc2c(C)c(OC3CCCCC3=O)ccc12` (stereo not drawn): the inhibition is 19% (inactive).
Turning to `CCCc1c(C(=O)OCC)[nH]c2c1C(=O)CC(c1ccccc1)C2` (stereo not drawn), the inhibition was 39% (inactive).
The figure for `CCNC(=O)N1c2ccc(OCC)cc2C(C)=CC1(C)C` is 15% (inactive).
The figure for `CCc1oc2c(C)c(O)ccc2c(=O)c1-c1ccc2ccccc2n1` is 39% (inactive); for `COc1cc([N+](=O)[O-])cc2c1NC(c1ccc(Cl)cc1)C1CC=CC21` (stereo not drawn) it is 1% (inactive); for `COc1cc(/C=N/N2CCN(C3c4ccccc4-c4ccccc43)CC2)cc(OC)c1O` it is 12% (inactive).
Next, `Cc1cccc2cc(C(c3nnnn3C(C)(C)C)N(Cc3ccco3)CC3CCCO3)c(=O)[nH]c12` (stereo not drawn): 18% (inactive).
Turning to `COC(=O)c1ccc(OCc2c(C)noc2C)cc1`, the inhibition is 0% (inactive).
Next, `COc1cc([N+](=O)[O-])cc2c1N[C@@H](c1ccc(C(=O)O)cc1)[C@H]1CC=C[C@@H]21`: 42% (inactive); `COc1cc([C@@H]2Nc3ccc(S(=O)(=O)Nc4ccccc4F)cc3[C@@H]3C=CC[C@@H]32)cc(OC)c1OC`: 11% (inactive); `O=C(O)c1ccc([N+](=O)[O-])c2c1NC(c1ccccc1)C1CC=CC21` (stereo not drawn): 62% (inactive).
Next, `COc1ccc(Cn2c(=O)[nH]c3cc(C(=O)NCc4ccc5c(c4)OCO5)ccc3c2=O)cc1`: 35% (inactive).
The figure for `O=C(O)C1Nc2c(C(=O)N3CCOCC3)cccc2C2C=CCC12` (stereo not drawn) is 45% (inactive); for `Cc1cc(C)c(C(=O)COc2cccnc2[N+](=O)[O-])cc1C` it is 0% (inactive); for `Cc1noc(C)c1S(=O)(=O)N(CC(=O)O)c1ccc2c(c1)OCO2` it is 31% (inactive).
Take `O=C(O)c1cc(-c2ccco2)nc2ccccc12`: the inhibition is 14% (inactive).
Next, `COc1ccc(NS(=O)(=O)c2ccc3c(c2)[C@H]2C=CC[C@H]2[C@@H](c2cccc(OC)c2OC)N3)cc1`: 1% (inactive).
As to `CC12CCCCC1(O)[N+](=O)C1=C(CCCC1)N2[O-]` (stereo not drawn), the inhibition is 0% (inactive).
On to `COc1ccc(C(N)CCc2ccc(C)o2)cc1` (stereo not drawn), for which the inhibition is 38% (inactive).
The figure for `CC(Nc1ccc(N2CCNCC2)cc1[N+](=O)[O-])C12CC3CC(CC(C3)C1)C2` (stereo not drawn) is 15% (inactive).
Next, `Cc1oc2ccc(OCC#N)cc2c1C(=O)OC(C)C`: 14% (inactive); `Cc1c(Cc2ccccc2)c(=O)n2c([nH]c3ccccc32)c1C#N`: 9% (inactive); `CCCCCCc1cc2c3c(c(=O)oc2cc1OCC(=O)OC)CCC3`: 20% (inactive).
The figure for `CCc1cc2c3c(c(=O)oc2cc1OCC(=O)O)CCCC3` is 20% (inactive); for `CCCCOc1cc(OCCCC)c2c3c(c(=O)oc2c1)CCCC3` it is 27% (inactive).
Turning to `Cc1ccc2c(c1)[C@H]1OCC[C@H]1[C@@H](c1ccncc1)N2`, the inhibition is 24% (inactive).
Next, `CC(C)COc1ccc2c(c1)c1c3n2CCNC3CCC1` (stereo not drawn): 9% (inactive); `COc1nnc(-c2ccc(C(=O)N3C[C@@H]4C[C@H](C3)c3cccc(=O)n3C4)cc2)c2ccccc12`: 34% (inactive).
The figure for `Nc1c(Cl)cc(Cl)cc1C(=O)OCC(=O)NC1CC1` is 42% (inactive); for `O=c1oc2c(CN3CCCC3)c(O)ccc2c2c1CCC2` it is 22% (inactive).
Next, `CC1CCCC(C)N1Cc1c(O)ccc2c3c(c(=O)oc12)CCC3` (stereo not drawn): 21% (inactive); `CC(=O)OC1CC(C)(C)N(OC(=O)c2ccc(N)cc2)C(C)(C)C1`: 30% (inactive); `CC1(C)CC(=O)C=C(NC2CC(C)(C)NC(C)(C)C2)C1`: 2% (inactive).
`COC(=O)c1ccc2c(c1)C1C=CCC1C(c1cccc([N+](=O)[O-])c1)N2` (stereo not drawn): the inhibition was 18% (inactive).
For the compound `COc1ccc2[nH]c3c(c2c1)CCNC3=O`, the inhibition was 17% (inactive).
The figure for `COc1cc(C2CC(=O)Nc3c2ccc2ccccc32)cc(Cl)c1O` (stereo not drawn) is 19% (inactive); for `COC(=O)c1cnn2c(C(F)(F)F)cc(-c3ccco3)nc12` it is 27% (inactive); for `Cc1ccc2c(c1)C1C=CCC1C(C(=O)O)N2` (stereo not drawn) it is 0% (inactive).
